# From PubChem BioAssay (EPA / NIEHS)
# The source made the active and inactive calls. The calls were made as follows: active = hit-call score of the fitted dose curve at least 0.9, where 1 is the maximum; inactive = score below 0.9.
# Columns and labels:
# [1] = read-out: Matrix Metallopeptidase 9 (MMP9), MMP9 (gene 4318); assay: BSK_KF3CT_MMP9: BioMAP Diversity Plus: KF3CT Assay for Matrix Metallopeptidase 9 (MMP9) Biomarker Activity (AID 2283074); settings: primary human keratinocytes with fibroblasts; actives raise or lower the signal;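 as to AC50: MMP9 protein level quantified by ELISA in the co-culture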
# Summary of the method: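 Human keratinocyte/foreskin fibroblast co-culture; compound added; 24 h; MMP-9 by ELISA; bidirectional fit vs DMSO baseline.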
# [2] = read-out: urokinase plasminogen activator (uPA), PLAU (gene 5328); assay: BSK_KF3CT_uPA: BioMAP Diversity Plus: KF3CT Assay for urokinase plasminogen activator (uPA) Biomarker Activity (AID 2283075); settings: primary human keratinocytes with fibroblasts; actives raise or lower the signal
# Summary of the method: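 ELISA readout of uPA, analyzed for signal gain or loss relative to DMSO, from a human primary keratinocyte–foreskin fibroblast co-culture measured 24 h after chemical treatment.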
# CD40, CD40 (gene 958) [3] = assay: BSK_LPS_CD40: BioMAP Diversity Plus: LPS Assay for CD40 Biomarker Activity (AID 2283076); settings: primary human HUVEC with PBMC; actives raise or lower the signal
# Summary of the method: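 In the LPS system of human endothelial cells with peripheral blood mononuclear cells, CD40 levels were read by ELISA 24 h post-treatment. Signal changes in either direction were fitted against the DMSO baseline, with parallel SRB protein staining.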
# [4] = read-out: E-selectin (Homo sapiens) (UniProt P16581); assay: BSK_LPS_Eselectin: BioMAP Diversity Plus: LPS Assay for Eselectin Biomarker Activity (AID 2283077); settings: primary human HUVEC with PBMC; actives raise or lower the signal
# Summary of the method: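 E-selectin ELISA on LPS-stimulated endothelial cell/PBMC co-cultures, read 24 h post-treatment; gains and losses fitted against DMSO. Parallel SRB staining (0.1% SRB after 10% TCA fixation, 560 nm) flags overt cytotoxicity.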
# [5] = read-out: Interleukin-8 (IL8), CXCL8 (gene 3576); assay: BSK_LPS_IL8: BioMAP Diversity Plus: LPS Assay for Interleukin-8 (IL8) Biomarker Activity (AID 2283078); settings: primary human HUVEC with PBMC; actives raise or lower the signal
# Summary of the method: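 ELISA read-out of IL-8 after 24 h chemical treatment of LPS-activated endothelial/PBMC human primary co-cultures. Changes either up or down relative to DMSO; overt cytotoxicity checked by sulforhodamine B staining in parallel wells.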
# [6] = BSK_LPS_SRB: Viability Assessment in the BioMAP Diversity Plus: LPS Assay (AID 2283079); settings: primary human HUVEC with PBMC;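 also: total protein by sulforhodamine B absorbance as a cytotoxicity measure; measured one day after compound addition; fitted in both directions against DMSO so loss or gain of signal counts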
# Summary of the method: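 SRB viability endpoint: cells fixed with 10% TCA, stained with 0.1% SRB, read at 560 nm, 24 h post-dose. HUVEC/PBMC co-culture; signal change in either direction scored relative to DMSO.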
# [7] = read-out: Interleukin-1 alpha (IL1a), IL1A (gene 3552); assay: BSK_LPS_IL1a: BioMAP Diversity Plus: LPS Assay for Interleukin-1 alpha (IL1a) Biomarker Activity (AID 2283080); settings: primary human HUVEC with PBMC; actives raise or lower the signal
# Summary of the method: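 Readout is IL-1a level by ELISA, 24 h post-dose, fitted as gain or loss relative to DMSO. System: LPS-activated human primary co-culture of vascular endothelium and peripheral blood mononuclear cells, with parallel SRB total-protein cytotoxicity.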
# [8] = read-out: Monocyte Chemoattractant Protein-1 (MCP1), CCL2 (gene 6347); assay: BSK_LPS_MCP1: BioMAP Diversity Plus: LPS Assay for Monocyte Chemoattractant Protein-1 (MCP1) Biomarker Activity (AID 2283081); settings: primary human HUVEC with PBMC; actives raise or lower the signal;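 as to AC50: secreted MCP-1 protein quantified by ELISA in culture supernatant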
# Summary of the method: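 Secreted MCP-1 read by ELISA at 24 h post-dosing in an LPS-activated co-culture of endothelial cells with peripheral blood mononuclear cells. Fits run in both directions, DMSO as baseline; parallel SRB staining tracks overt cytotoxicity.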
# [9] = BSK_LPS_PGE2: BioMAP Diversity Plus: LPS Assay for Prostaglandin E2 (PGE2) Biomarker Activity (AID 2283082); settings: primary human HUVEC with PBMC; actives raise or lower the signal
# Summary of the method: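 HUVEC plus human PBMC co-culture stimulated with LPS; secreted PGE2 quantified by ELISA 24 h after chemical dosing. Activity fitted bidirectionally against DMSO baseline; parallel SRB staining (0.1% SRB after 10% TCA fixation, 560 nm) flags overt cytotoxicity.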
# [10] = read-out: Macrophage colony-stimulating factor (MCSF), CSF1 (gene 1435); assay: BSK_LPS_MCSF: BioMAP Diversity Plus: LPS Assay for Macrophage colony-stimulating factor (MCSF) Biomarker Activity (AID 2283083); settings: primary human HUVEC with PBMC; actives raise or lower the signal
# Summary of the method: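 Bidirectional fitting against DMSO was applied to M-CSF levels read by ELISA at 24 h post-dose. The system pairs human umbilical vein endothelium with peripheral blood mononuclear cells; parallel SRB staining tracked cytotoxicity.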
# [11] = read-out: Tissue Factor, F3 (gene 2152); assay: BSK_LPS_TissueFactor: BioMAP Diversity Plus: LPS Assay for Tissue Factor Biomarker Activity (AID 2283084); settings: primary human HUVEC with PBMC; actives raise or lower the signal
# Summary of the method: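 Compound was added to an endothelial cell/PBMC co-culture, and after 24 h tissue factor (CD142) was read by ELISA. Gain or loss of signal was fitted against a DMSO baseline, and parallel SRB staining (560 nm) tracked overt cytotoxicity.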
# [12] = read-out: Tumor necrosis factor (Homo sapiens) (UniProt P01375); assay: BSK_LPS_TNFa: BioMAP Diversity Plus: LPS Assay for Tumour Necrosis Factor alpha (TNFa) Biomarker Activity (AID 2283085); settings: primary human HUVEC with PBMC; actives raise or lower the signal
# Summary of the method: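 Human umbilical vein endothelial cells co-cultured with PBMC and stimulated with LPS. TNFa was measured by ELISA 24 h after chemical dosing, fitted bidirectionally relative to DMSO.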
# CD38, CD38 (gene 952) = assay: BSK_SAg_CD38: BioMAP Diversity Plus: SAg Assay for CD38 Biomarker Activity (AID 2283087); settings: primary human HUVEC with PBMC; actives raise or lower the signal
# Summary of the method: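 Human HUVEC plus PBMC co-culture stimulated with superantigen; CD38 measured by ELISA 24 h after chemical dosing. Fluorescence read-out, bidirectional fit against DMSO; cytotoxicity tracked in parallel by SRB and Alamar Blue.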
# CD40, CD40 (gene 958) [13] = assay: BSK_SAg_CD40: BioMAP Diversity Plus: SAg Assay for CD40 Biomarker Activity (AID 2283088); settings: primary human HUVEC with PBMC; actives raise or lower the signal
# Summary of the method: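 CD40 is measured by fluorescence ELISA in an endothelial/PBMC primary human co-culture at 24 h post-dose. Fitting is bidirectional, DMSO baseline. Parallel SRB staining (560 nm) flags cytotoxicity.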
# CD69, CD69 (gene 969) = assay: BSK_SAg_CD69: BioMAP Diversity Plus: SAg Assay for CD69 Biomarker Activity (AID 2283089); settings: primary human HUVEC with PBMC; actives raise or lower the signal;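 as to AC50: cell surface CD69 protein quantified by ELISA with fluorescence detection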
# Summary of the method: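 Values derive from bidirectional fitting relative to DMSO vehicle. Cells: umbilical vein endothelium plus peripheral blood mononuclear cells, treated 24 h before fluorescent ELISA for CD69.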
# [14] = read-out: Monocyte Chemoattractant Protein-1 (MCP1), CCL2 (gene 6347); assay: BSK_SAg_MCP1: BioMAP Diversity Plus: SAg Assay for Monocyte Chemoattractant Protein-1 (MCP1) Biomarker Activity (AID 2283090); settings: primary human HUVEC with PBMC; actives raise or lower the signal
# Summary of the method: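 MCP-1 levels in the endothelial–PBMC SAg co-culture were quantified by ELISA at 24 h post-dosing; both increases and decreases versus DMSO scored. Cytotoxicity monitored by SRB total protein in parallel cultures.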
# [15] = read-out: Monokine induced gamma interferon (MIG), CXCL9 (gene 4283); assay: BSK_SAg_MIG: BioMAP Diversity Plus: SAg Assay for Monokine induced gamma interferon (MIG) Biomarker Activity (AID 2283092); settings: primary human HUVEC with PBMC; actives raise or lower the signal
# Summary of the method: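 Values reflect bidirectional fitting of ELISA-measured MIG against DMSO vehicle, taken 24 h after dosing of a co-culture of human umbilical vein endothelial cells and peripheral blood mononuclear cells.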
# [16] = BSK_SAg_PBMCCytotoxicity: PBMC Cytotoxicity Assessment in the BioMAP Diversity Plus: SAg Assay (AID 2283093); settings: primary human HUVEC with PBMC;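 also: PBMC viability measured as Alamar Blue reduction fluorescence at 546/580 nm; fitted both ways against DMSO so a hit may be loss or gain of signal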;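 as to AC50: PBMC superantigen activated with SEB plus TSST-1 one hour after compound addition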
# Summary of the method: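 Compound added to 75,000 PBMC/well for 1 h; SEB and TSST-1 then added at 20 ng/mL final each; 90 h incubation; Alamar Blue 6 h; read 546/580 nm ex/em. Activity fitted bidirectionally relative to DMSO baseline.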
# [17] = read-out: E-selectin (Homo sapiens) (UniProt P16581); assay: BSK_SAg_Eselectin: BioMAP Diversity Plus: SAg Assay for Eselectin Biomarker Activity (AID 2283091); settings: primary human HUVEC with PBMC; actives raise or lower the signal
# Summary of the method: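 Cell-surface E-selectin is read by ELISA at 24 h in the SAg co-culture of HUVEC and PBMC. Curves are fitted in both directions relative to DMSO. Parallel SRB total-protein staining tracks overt toxicity.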
# E-selectin (Homo sapiens), sequence (P16581 whole entry, looked up): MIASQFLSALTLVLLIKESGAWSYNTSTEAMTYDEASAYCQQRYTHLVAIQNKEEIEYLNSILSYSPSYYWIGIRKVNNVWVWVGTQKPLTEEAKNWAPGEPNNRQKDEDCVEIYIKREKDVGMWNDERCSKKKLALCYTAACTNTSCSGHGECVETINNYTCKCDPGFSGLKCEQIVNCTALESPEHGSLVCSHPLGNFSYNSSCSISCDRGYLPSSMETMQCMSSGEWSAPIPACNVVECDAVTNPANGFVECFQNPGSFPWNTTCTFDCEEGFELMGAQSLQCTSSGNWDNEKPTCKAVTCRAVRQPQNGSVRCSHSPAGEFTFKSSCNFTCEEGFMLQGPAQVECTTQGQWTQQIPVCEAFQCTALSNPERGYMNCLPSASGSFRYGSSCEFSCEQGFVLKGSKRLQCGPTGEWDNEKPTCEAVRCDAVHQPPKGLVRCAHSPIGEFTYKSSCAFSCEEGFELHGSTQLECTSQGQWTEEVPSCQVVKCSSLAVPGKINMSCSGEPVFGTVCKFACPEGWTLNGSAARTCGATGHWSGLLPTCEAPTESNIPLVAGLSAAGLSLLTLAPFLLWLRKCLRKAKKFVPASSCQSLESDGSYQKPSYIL
# Tumor necrosis factor (Homo sapiens), sequence (P01375 whole entry, looked up): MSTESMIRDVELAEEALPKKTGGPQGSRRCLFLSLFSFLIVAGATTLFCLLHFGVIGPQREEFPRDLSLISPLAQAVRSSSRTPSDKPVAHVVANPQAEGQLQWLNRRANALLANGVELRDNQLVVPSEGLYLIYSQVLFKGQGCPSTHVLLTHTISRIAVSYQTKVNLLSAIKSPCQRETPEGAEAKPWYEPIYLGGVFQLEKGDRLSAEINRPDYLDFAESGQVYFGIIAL
smiles,measurement,setting,value
COC(=O)Nc1nc2ccccc2[nH]1,outcome,[1],inactive
same,outcome,[2],inactive
same,outcome,"CD40, CD40 (gene 958) [3]",inactive
same,outcome,[4],inactive
same,outcome,[5],inactive
same,AC50,[6],10.5 µM (active)
same,outcome,[7],inactive
same,outcome,[8],inactive
same,outcome,[9],inactive
same,AC50,[10],7.04 µM (active)
same,outcome,[11],inactive
same,outcome,[12],inactive
same,outcome,"CD38, CD38 (gene 952)",inactive
same,outcome,"CD40, CD40 (gene 958) [13]",inactive
same,outcome,"CD69, CD69 (gene 969)",inactive
same,outcome,[14],inactive
same,outcome,[15],inactive
same,outcome,[16],inactive
c1ccc2c(c1)oc1ccccc12,outcome,[1],inactive
same,outcome,[2],inactive
same,outcome,"CD40, CD40 (gene 958) [3]",inactive
same,outcome,[4],inactive
same,outcome,[5],inactive
same,outcome,[6],inactive
same,outcome,[7],inactive
same,outcome,[8],inactive
same,outcome,[9],inactive
same,outcome,[10],inactive
same,outcome,[11],inactive
same,outcome,[12],inactive
same,outcome,"CD38, CD38 (gene 952)",inactive
same,outcome,"CD40, CD40 (gene 958) [13]",inactive
same,outcome,"CD69, CD69 (gene 969)",inactive
same,outcome,[14],inactive
same,outcome,[17],inactive
same,outcome,[15],inactive
same,outcome,[16],inactive
O=C(O)C1C2CCC(O2)C1C(=O)O (centres undefined),AC50,[1],28.7 µM (active)
same,outcome,[2],inactive
same,outcome,"CD40, CD40 (gene 958) [3]",inactive
same,outcome,[4],inactive
same,outcome,[5],inactive
same,AC50,[6],18.6 µM (active)
same,AC50,[7],18.6 µM (active)
same,outcome,[8],inactive
same,outcome,[9],inactive
same,outcome,[10],inactive
same,outcome,[11],inactive
same,AC50,[12],6.16 µM (active)
same,outcome,"CD38, CD38 (gene 952)",inactive
same,outcome,"CD40, CD40 (gene 958) [13]",inactive
same,outcome,"CD69, CD69 (gene 969)",inactive
same,outcome,[14],inactive
same,outcome,[17],inactive
same,outcome,[15],inactive
same,outcome,[16],inactive
Clc1ccc(C(c2ccc(Cl)cc2)C(Cl)(Cl)Cl)cc1,AC50,[1],11 µM (active)
same,AC50,[2],20.1 µM (active)
same,AC50,"CD40, CD40 (gene 958) [3]",20 µM (active)
same,AC50,[4],31.7 µM (active)
same,AC50,[5],27.4 µM (active)
same,AC50,[6],28.9 µM (active)
same,AC50,[7],14.6 µM (active)
same,AC50,[8],33.1 µM (active)
same,outcome,[9],inactive
same,AC50,[10],19.5 µM (active)
same,AC50,[11],38.7 µM (active)
same,AC50,[12],24.8 µM (active)
same,AC50,"CD40, CD40 (gene 958) [13]",23.2 µM (active)
same,AC50,"CD69, CD69 (gene 969)",25.5 µM (active)
same,AC50,[14],30 µM (active)
same,AC50,[17],38.2 µM (active)
same,AC50,[15],35.1 µM (active)
same,AC50,[16],15.5 µM (active)
